# In ChEMBL document CHEMBL1201862, “PubChem BioAssay data set” (2004):
# About 2,100 (0.53%) of roughly 400,000 compounds were called active. Roughly 14% stayed inconclusive and do not appear here. The sample holds actives, similar compounds and a random draw of the others, so the mix is not that of the screen. The rule behind the calls is not given here.
# Target: Ataxin-2 (Homo sapiens) (UniProt Q99700)
# Assay: qHTS for Inhibitors of ATXN expression.
# Format: functional
# Chain of Ataxin-2 (Homo sapiens) (Q99700 whole entry): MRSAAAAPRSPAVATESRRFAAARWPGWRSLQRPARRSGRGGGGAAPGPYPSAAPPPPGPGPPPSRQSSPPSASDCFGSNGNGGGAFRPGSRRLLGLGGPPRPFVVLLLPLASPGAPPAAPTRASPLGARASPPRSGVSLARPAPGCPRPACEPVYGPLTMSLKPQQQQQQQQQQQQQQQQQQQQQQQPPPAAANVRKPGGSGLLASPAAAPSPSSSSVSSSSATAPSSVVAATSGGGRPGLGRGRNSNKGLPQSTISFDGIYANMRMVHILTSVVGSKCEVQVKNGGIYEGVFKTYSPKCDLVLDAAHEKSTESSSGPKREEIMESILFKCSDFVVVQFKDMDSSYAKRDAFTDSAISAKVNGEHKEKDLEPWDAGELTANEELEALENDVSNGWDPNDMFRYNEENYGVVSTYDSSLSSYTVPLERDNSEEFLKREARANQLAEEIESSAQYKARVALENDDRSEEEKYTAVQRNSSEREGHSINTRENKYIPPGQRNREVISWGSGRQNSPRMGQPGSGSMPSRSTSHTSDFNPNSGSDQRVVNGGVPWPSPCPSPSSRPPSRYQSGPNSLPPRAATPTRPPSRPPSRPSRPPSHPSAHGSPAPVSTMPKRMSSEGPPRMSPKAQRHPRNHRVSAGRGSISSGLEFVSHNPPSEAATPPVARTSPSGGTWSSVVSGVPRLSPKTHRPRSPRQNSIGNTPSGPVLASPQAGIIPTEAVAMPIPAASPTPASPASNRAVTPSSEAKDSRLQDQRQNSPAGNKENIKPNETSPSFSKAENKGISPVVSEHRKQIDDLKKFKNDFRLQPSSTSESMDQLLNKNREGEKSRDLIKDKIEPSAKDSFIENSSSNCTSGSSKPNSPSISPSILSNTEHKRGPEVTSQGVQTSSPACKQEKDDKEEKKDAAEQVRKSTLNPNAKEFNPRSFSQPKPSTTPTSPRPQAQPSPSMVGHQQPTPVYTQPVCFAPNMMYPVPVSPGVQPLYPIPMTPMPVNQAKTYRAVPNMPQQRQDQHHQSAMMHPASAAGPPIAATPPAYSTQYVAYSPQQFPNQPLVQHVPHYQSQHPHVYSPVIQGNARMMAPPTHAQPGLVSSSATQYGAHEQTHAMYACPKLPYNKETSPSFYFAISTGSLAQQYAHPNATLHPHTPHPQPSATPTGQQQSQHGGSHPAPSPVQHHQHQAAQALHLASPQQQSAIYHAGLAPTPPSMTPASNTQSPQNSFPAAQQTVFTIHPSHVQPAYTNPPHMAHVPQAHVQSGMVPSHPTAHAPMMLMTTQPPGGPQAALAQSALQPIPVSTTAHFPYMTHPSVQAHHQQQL
row,Structure (SMILES),Potency
1,Oc1c(Br)cc(Br)cc1/C=N\c1cccnc1,inactive
2,O=C(NCc1ccco1)C1CCC(N2C(=O)C3C4CCC(C4)C3C2=O)CC1 (stereo not given),inactive
3,CCOc1ccc(Nc2nc3c(C)cccc3cc2C#N)cc1,inactive
4,Cc1c(C)c(C)c(C(=O)C2CCN(c3ccc([N+](=O)[O-])cn3)CC2)c(C)c1C,inactive
5,CCCn1c(O)c(C(=O)NCCc2ccc(OC)cc2)c(=O)c2ccccc21,inactive
6,CCCc1c(-c2ccccc2Br)ncn1Cc1ccccc1OC,31.6 µM (active)
7,CN1C(=O)NC(NS(=O)(=O)c2ccc(N)cc2)(C(F)(F)F)C1=O (stereo not given),inactive
8,CC1CCCN(Cc2c(O)ccc3c2O/C(=C\c2ccco2)C3=O)C1 (stereo not given),inactive
9,Cc1cccn2c(=O)c3cc(C(=O)NCc4ccccc4)c(=N)n(CCCN4CCOCC4)c3nc12,inactive
10,CC(=O)Cn1c(=O)oc2ccccc21,inactive
11,Cc1cccc(N2C(=O)CC(NNc3nc4ccccc4s3)C2=O)c1 (stereo not given),inactive
12,OCCCc1nc2n(n1)C(c1cccc(Cl)c1)C=C(c1ccccc1)N2 (stereo not given),inactive
13,O=C(c1cnc2nc3ccccc3n2c1)c1cc(F)ccc1O,inactive
14,NC(=O)c1ccc(NC(=O)c2cc(S(=O)(=O)N3CCCCC3)ccc2N2CCOCC2)cc1,inactive
15,CCCCCCN1C[C@H](n2cc(-c3ccc(F)cc3)nn2)[C@@H](O)C[C@@H]1c1ccc(C)cc1,39.8 µM (active)
16,CCc1ccc([C@@H]2CC=C(C(=O)O)[C@H](c3ccc(C(C)(C)C)cc3)N2S(=O)(=O)c2ccc(C)cc2)cc1,35.5 µM (active)
17,Cc1c(Cl)cccc1N(CC(=O)NC(C)c1ccccc1)S(C)(=O)=O (stereo not given),inactive
18,CCC/C=C/c1ccc(CN2C(CC(C)C)C(=O)N(Cc3cn(CCC4OCCCO4)nn3)CCS2(=O)=O)cc1 (stereo not given),39.8 µM (active)
19,N=c1c(C(=O)NCC2CCCO2)cc2c(=O)n3ccccc3nc2n1Cc1ccccc1Cl (stereo not given),inactive
20,COc1ccc(NC(=O)c2c(NCc3cccc(F)c3)sc3c2CCC3)c(OC)c1,25.1 µM (active)
21,CCOC(=O)c1cc2c(=O)n3ccccc3nc2n(C(C)C)/c1=N\C(=O)c1c(-c2c(F)cccc2Cl)noc1C,inactive
22,COc1ccc(Cn2c(C(=O)O)c(CNCCc3ccco3)c3ccc(C)cc32)cc1,31.6 µM (active)
23,CSCCC(=O)N(C)CC1CCCN(CCc2cccc(C(F)(F)F)c2)C1 (stereo not given),inactive
24,c1ccc(-c2cn3nc(-c4ccccc4)c(-c4ccccc4)nc3n2)cc1,inactive
25,CC(=O)Nc1cc(OC(C)=O)c2nonc2c1OC(C)=O,39.8 µM (active)
26,CCN1CCN(c2ccc(S(=O)(=O)N3CCCCC3)cc2NC(=O)c2ccc([N+](=O)[O-])o2)CC1,28.2 µM (active)
27,Oc1nc2ccccc2nc1Cc1ccc(Cl)cc1,inactive
28,O=C(NCc1ccccc1)c1c(Cl)nc(Cl)c(Cl)c1Cl,39.8 µM (active)
29,Nc1ccccc1SC(C[N+](=O)[O-])c1ccccc1 (stereo not given),39.8 µM (active)
30,CCC(=O)Nc1c(-c2ccccc2)c(=O)c2ccccc2n1C,inactive
